From PubChem BioAssay (EPA / NIEHS) come the findings set out here.

Results filed as inconclusive are left out. Activity calls are given as the source filed them. How the source made its calls: active means hit-call score of the fitted dose curve at least 0.9, where 1 is the maximum; inconclusive means response in the unintended direction; inactive means score below 0.9.

Assay [1] deals with zebrafish Androgen Receptor (AR), gene 100005148. Description: ATG_zfAR_XSP1: Attagene TRANS-FACTORIAL Multi-Species (XSP1) HepG2 Assay for zebrafish Androgen Receptor (AR) (AID 2283771). The method, boiled down:
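Gain-of-signal versus DMSO was measured as reporter transcripts quantified by RT-PCR, fluorescent labelling and capillary electrophoresis after 24 h chemical exposure. The cells were HepG2 expressing a chimeric zebrafish AR-GAL4, co-stimulated with 3 nM 6-alpha-fluorotestosterone.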

For assay [2], the target named is zebrafish Estrogen Receptor (ESR1), esr1 (gene 259252) (UniProt P57717). Description: ATG_zfER1_XSP1: Attagene TRANS-FACTORIAL Multi-Species (XSP1) HepG2 Assay for zebrafish Estrogen Receptor (ESR1) (AID 2283772). The method, boiled down: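 Readout: fluorescent reporter mRNA, RT-PCR plus FAM labelling, HpaI digest, capillary electrophoresis; gain-of-signal fit vs DMSO. HepG2, transient multi-reporter TRANS (NR-GAL4 chimera), 24 h chemical exposure, 3 nM 6-alpha-fluorotestosterone co-added.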

For assay [3], the system named is zebrafish Estrogen Receptor (ESR2B), gene 317733. Kind of assay: ATG_zfER2b_XSP1: Attagene TRANS-FACTORIAL Multi-Species (XSP1) HepG2 Assay for zebrafish Estrogen Receptor (ESR2B) (AID 2283773). Summed up:
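Medium contained 3 nM 6-alpha-fluorotestosterone. Reporter mRNA induction by exogenous zebrafish ER2b-Gal4 chimera was read 24 h post-dose in transiently transfected HepG2 cells, using RT-PCR, fluorescent labelling, HpaI digestion and capillary electrophoresis.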

In assay [4] the test system is frog Estrogen Receptor (ESR2), gene 100174814. Kind of assay: ATG_frER2_XSP1: Attagene TRANS-FACTORIAL Multi-Species (XSP1) HepG2 Assay for frog Estrogen Receptor (ESR2) (AID 2283774). Summed up:
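Reporter mRNA from a multiplexed TRANS system, measured by RT-PCR with fluorescent labelling and capillary electrophoresis, 24 hours after chemical exposure. Human HepG2 liver cells carried exogenous frog ER-Gal4 chimera; medium included 3 nM 6-alpha-fluorotestosterone; increases versus DMSO analysed.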

In assay [5] the test system is frog Estrogen Receptor (ESR1), gene 398734. Description: ATG_frER1_XSP1: Attagene TRANS-FACTORIAL Multi-Species (XSP1) HepG2 Assay for frog Estrogen Receptor (ESR1) (AID 2283777). The method, boiled down:
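HepG2 cells transiently transfected with GAL4-UAS reporter units and frog ER–Gal4 chimera were dosed for 24 h with 3 nM 6-alpha-fluorotestosterone present. Reporter mRNA was measured by RT-PCR and capillary electrophoresis; gain of signal fitted versus DMSO.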

Assay [6] addresses chicken Estrogen Receptor (ESR1), ESR1 (gene 396099) (UniProt P06212). Description: ATG_chERa_XSP1: Attagene TRANS-FACTORIAL Multi-Species (XSP1) HepG2 Assay for chicken Estrogen Receptor (ESR1) (AID 2283779). The method, boiled down:
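Trans-activation of an exogenous chicken ERα–Gal4 chimera read as reporter transcript (RT-PCR, fluorescent labeling, capillary electrophoresis) after 24 h compound exposure of transfected HepG2; medium held 3 nM 6-alpha-fluorotestosterone. Positive-direction fit against DMSO.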

Assay [7] can be described thus: ACEA_AR_agonist_AUC_viability: ACEA Biosciences xCELLigence Real-Time Cell Analysis on Androgen Receptor Agonism for Viability (AID 2283775).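 On AC50: viability read 80 hours after compound addition.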 The method, boiled down:
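22Rv1 cells; impedance growth kinetics; 8-pt 1:4 dilutions from 100 uM top final, ≤0.5% DMSO; n = 2; 80 h read; AUC viability, loss-of-signal vs DMSO.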

A short description of assay [8]: ACEA_AR_antagonist_AUC_viability: ACEA Biosciences xCELLigence Real-Time Cell Analysis on Androgen Receptor Antagonism for Viability (AID 2283776).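 Further: 22Rv1 human prostate cancer cells growing on impedance electrode plates; area under impedance growth curve at 80 h after dosing as viability; hits lower the growth signal relative to DMSO meaning cytotoxicity.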 Summed up: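 22Rv1 prostate cells, continuous dosing up to 100 uM final (0.5% DMSO max), duplicate plates. Growth measured by impedance; AUC at 80 h, loss of signal vs DMSO.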

What is called AC50 is the midpoint of the concentration-response curve, whichever way the signal moves.

zebrafish Estrogen Receptor (ESR1), esr1 (gene 259252), sequence (P57717 whole entry, looked up, the tested form may be a part): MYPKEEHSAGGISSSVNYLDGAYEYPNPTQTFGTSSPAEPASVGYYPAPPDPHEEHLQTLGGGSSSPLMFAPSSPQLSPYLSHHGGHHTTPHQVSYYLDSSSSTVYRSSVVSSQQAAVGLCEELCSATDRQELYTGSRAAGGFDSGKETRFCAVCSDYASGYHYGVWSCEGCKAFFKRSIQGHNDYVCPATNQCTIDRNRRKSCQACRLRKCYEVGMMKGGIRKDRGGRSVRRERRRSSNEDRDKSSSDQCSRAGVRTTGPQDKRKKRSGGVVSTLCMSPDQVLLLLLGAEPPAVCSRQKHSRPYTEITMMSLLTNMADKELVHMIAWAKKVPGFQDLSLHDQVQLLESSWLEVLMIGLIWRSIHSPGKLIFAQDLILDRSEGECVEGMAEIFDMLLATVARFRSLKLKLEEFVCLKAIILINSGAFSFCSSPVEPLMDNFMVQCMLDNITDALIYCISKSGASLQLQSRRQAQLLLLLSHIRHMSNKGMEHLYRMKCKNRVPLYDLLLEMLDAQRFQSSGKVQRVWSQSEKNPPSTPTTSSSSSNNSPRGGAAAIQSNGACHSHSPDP
chicken Estrogen Receptor (ESR1), ESR1 (gene 396099), sequence (P06212 whole entry, looked up, the tested form may be a part): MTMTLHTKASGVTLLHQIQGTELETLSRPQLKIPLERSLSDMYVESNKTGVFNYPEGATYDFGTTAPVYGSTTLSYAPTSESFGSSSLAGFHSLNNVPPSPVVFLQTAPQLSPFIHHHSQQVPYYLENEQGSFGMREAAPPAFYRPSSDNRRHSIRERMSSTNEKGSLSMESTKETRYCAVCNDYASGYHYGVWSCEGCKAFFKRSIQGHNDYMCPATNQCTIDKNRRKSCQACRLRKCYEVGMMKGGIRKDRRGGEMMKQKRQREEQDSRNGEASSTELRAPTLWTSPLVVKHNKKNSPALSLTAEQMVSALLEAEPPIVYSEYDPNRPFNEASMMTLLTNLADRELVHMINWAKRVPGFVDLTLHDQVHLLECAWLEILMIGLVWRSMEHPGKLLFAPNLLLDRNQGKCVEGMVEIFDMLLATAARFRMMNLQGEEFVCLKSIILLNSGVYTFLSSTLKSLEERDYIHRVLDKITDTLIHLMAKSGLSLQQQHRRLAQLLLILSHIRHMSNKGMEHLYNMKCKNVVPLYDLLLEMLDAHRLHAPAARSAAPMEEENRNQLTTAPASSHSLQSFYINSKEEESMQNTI

As for `CC/C(=C(\c1ccccc1)c1ccc(OCCN(C)C)cc1)c1ccccc1`, the molecule was classed as inactive in assay [1], in assay [2] and in assay [3]. Regarding `C#C[C@]1(O)CC[C@H]2[C@@H]3CCc4cc(O)ccc4[C@H]3CC[C@@]21C`, the AC50 is 0.281 nM (active) in assay [2], 0.273 nM (active) in assay [4], 0.0393 nM (active) in assay [5] and 0.0617 nM (active) in assay [6]. As to `O=C(O)c1ccccc1O`, the outcome in assay [7] was inactive. For `CC1=CCC(C(C)(C)O)CC1` (configuration not stated), the molecule was called inactive in assay [7] and in assay [8]. Regarding `CC(=O)CC(=O)N(C)C`, the call in assay [7] and in assay [8] was inactive. Regarding `c1ccc(Cc2ccccc2)cc1`, in assay [7], the molecule was called inactive. Besides, in assay [8], the AC50 was 9270 nM (active). On to `CC12CCC(C1)C(C)(C)C2O` (configuration not stated), for which the molecule was classed as inactive in assay [7] and in assay [8]. With `CC(O)CN` (configuration not stated), the result in assay [7] and in assay [8] was inactive. For `CCCCC(CC)COCCO` (configuration not stated), the call in assay [7] was inactive. Consider `CC(C)N(c1ccccc1)C(C)C`, for which the molecule was called inactive in assay [7] and in assay [8]. Regarding `CCCCOCCOCCOCCO`, the call in assay [7] and in assay [8] was inactive. For the molecule `COc1cc(OC)c2ccc(=O)oc2c1`, the values for the AC50 in assay [7] and in assay [8] were 940 nM (active) and 250 nM (active), respectively.

With `CCCCCCCCCCO[C@@H]1O[C@H](CO)[C@@H](O)[C@H](O)[C@H]1O`, the molecule was classed as inactive in assay [7] and in assay [8].

For `CCC(C)C1CCCCC1=O` (configuration not stated), the call in assay [7] was inactive.

Consider `FC(F)(F)c1ccc(Cl)c(Cl)c1`, for which the outcome in assay [7] was inactive. Consider `CCCCCCC(C)O` (configuration not stated), for which the result in assay [8] was inactive.

Regarding `C=CCCCCCCCCC(=O)OCC`, the molecule was classed as inactive in assay [7] and in assay [8]. As for `CC(=O)c1ccc2ccccc2c1`, the molecule was classed as inactive in assay [7] and in assay [8]. For `c1ccc(OCCOc2ccccc2)cc1`, the molecule was classed as inactive in assay [7] and in assay [8]. As for `CCC(C)(C)C1CCC(OC)CC1` (configuration not stated), the outcome in assay [7] was inactive. Same read-out and setting: then `NCCN1CCNCC1`, with “inactive”. As to `O=S(=O)(O)c1cc(S(=O)(=O)O)c2c(N=Nc3ccccc3)c(O)ccc2c1`, the outcome in assay [8] was inactive.

Turning to `CC(CCO)CC(C)(C)C` (configuration not stated), the result in assay [7] was inactive.

`NC(=O)c1cccnc1`: the molecule was called inactive in assay [7].

Regarding `CCCCCCCCCCOC(=O)c1ccccc1C(=O)OCCCCCCCC`, the call in assay [7] and in assay [8] was inactive.

In the case of `CCOCC(C)O` (configuration not stated), the molecule was called inactive in assay [7] and in assay [8]. Take `CCCCCCCCCOS(=O)(=O)O`: the call in assay [7] was inactive. With `CCCCCC1CCC(=O)O1` (configuration not stated), the molecule was classed as inactive in assay [7] and in assay [8]. As to `CCNC(=S)NCC`, the call in assay [7] and in assay [8] was inactive. On to `c1coc(CNc2ncnc3nc[nH]c23)c1`, for which the result in assay [7] and in assay [8] was inactive. On to `CNC(=C[N+](=O)[O-])NCCSCc1ccc(CN(C)C)o1`, for which the call in assay [7] and in assay [8] was inactive. As to `COC(=O)c1cccc(C(=O)OC)c1`, the molecule was classed as inactive in assay [7] and in assay [8]. On to `OC[C@H]1O[C@@H](O[C@H]2[C@H](O)[C@@H](O)[C@H](O)O[C@@H]2CO)[C@H](O)[C@@H](O)[C@H]1O`, for which the AC50 in assay [7] is 603 nM (active).
